Only some compounds are listed: those with a hit (about 3.6% of all), similar ones and a draw of the others.
bCat KO growth = beta-catenin-lacking colon tumor cell growth suppression | actives 1.5% (n = 140,000) | viability, % at 10 µM | HCT116 beta-catenin knockout viability, CellTiter-Glo, 60 h; hits give low values;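 active = viability at or under a set limit, the compound median less 4 SD, cut at about 6% in these data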
PTEN del growth = suppresses growth of cells with PTEN deletion. HCT116 PTEN-null viability, CellTiter-Glo, 60 h; hits give low values. viability, % at 10 µM. actives 1.2% (n = 140,000). AID 827;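 active = viability at or below a set limit, 4 SD under the median of all tested compounds, cut at about 3.7% in these data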;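 also: PTEN knockout HCT116 line with beta catenin targeted HCT116 as companion control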
DAT uptake mod = changed human dopamine transporter uptake under cocaine IC80 | B-score at 10 µM | Q01959 | actives 1.3% (n = 110,000) | AID 449768 | LLC-PK1 hDAT cells, [14C]-dopamine uptake with cocaine IC80; actives deviate in either direction;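 active = Z score or B-score, a plate-position-corrected score, falls beyond the plate's 99.7% confidence bounds, in either direction; inactive = both scores lie inside the 99.7% bounds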
Target sequence (Q01959 whole entry, looked up): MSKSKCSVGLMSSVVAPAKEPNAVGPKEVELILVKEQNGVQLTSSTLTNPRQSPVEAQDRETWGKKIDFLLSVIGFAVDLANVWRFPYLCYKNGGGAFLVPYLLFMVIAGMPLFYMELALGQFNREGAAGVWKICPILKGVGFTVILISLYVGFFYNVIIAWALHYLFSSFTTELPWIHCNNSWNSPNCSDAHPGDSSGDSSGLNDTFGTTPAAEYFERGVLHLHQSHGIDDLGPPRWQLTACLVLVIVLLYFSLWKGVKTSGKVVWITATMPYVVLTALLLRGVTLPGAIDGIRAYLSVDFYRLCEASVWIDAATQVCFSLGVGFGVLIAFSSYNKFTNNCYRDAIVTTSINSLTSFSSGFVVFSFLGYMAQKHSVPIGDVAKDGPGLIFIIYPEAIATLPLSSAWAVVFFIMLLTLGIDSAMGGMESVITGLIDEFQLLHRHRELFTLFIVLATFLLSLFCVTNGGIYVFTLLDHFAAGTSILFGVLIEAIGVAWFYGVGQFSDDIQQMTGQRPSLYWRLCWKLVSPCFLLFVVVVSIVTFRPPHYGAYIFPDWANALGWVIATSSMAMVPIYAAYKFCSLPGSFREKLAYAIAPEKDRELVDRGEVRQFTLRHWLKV
WT yeast gro inh = growth inhibition of WT yeast, mitochondrial fusion screen. inhibition, % at 10 µM. actives 2.1% (n = 190,000). mitochondrial fusion phenotypic screen, WT strain. AID 1362; in the data active = inhibition above about 58%; tested in S. cerevisiae
Numbers stand for hits; – = inactive; · = not tested or not shown.

SMILES	bCat KO growth	PTEN del growth	DAT uptake mod	WT yeast gro inh
Cc1ccc(C)c(N2CCN(C(=O)CNS(=O)(=O)c3cccs3)CC2)c1	–	–	1.68	–
C/C(CCN1CCc2nc(-c3ccccc3)c(-c3ccccc3)cc2C1)=N\O[C@@H](C)c1cn([C@H](CO)Cc2ccccc2)nn1	–	–	·	–
Cn1c(NCCCO)nc2c(c1=O)C1(CCCCC1)Cc1ccccc1-2	–	–	–	60
CCCCN(CCCC)CCNC(=O)Cc1nc2c(c(=O)[nH]c(=O)n2C)n1C	–	–	–	67
COc1ccc(C(=O)/C=C/c2ccc(OC)c(Cn3nnc4ccccc43)c2)cc1	6.0	–	·	–
O=C(O)c1ccc(C=C(c2nc3ccccc3s2)c2nc3ccccc3s2)cc1	·	·	·	74
O=C(c1cccc(COc2cccc3ccccc23)c1)N1CCCC1	–	–	3.68	–
O=C(CCC1CCCN(Cc2ccc3c(c2)CCO3)C1)NCc1ccc(F)c(F)c1 (centres undefined)	·	·	·	–
Cc1cc(C)n(CCc2nc(-c3ccc(C(C)(C)C)cc3)cs2)n1	–	–	·	75
Cc1sc2nc(CN3CCOCC3)nc(Cl)c2c1C	–	–	·	–
C/C(N)=C(/C#N)C(=O)COC(=O)c1cc(S(=O)(=O)N2CCCCC2)ccc1C	–	–	·	95
COc1ccc(NC(=O)C2Cc3ccccc3CN2C(=O)c2ccccc2)cn1 (centres undefined)	–	–	2.9	–
CCN(C(=O)COC(=O)CNC(=O)c1ccc(C)s1)c1ccccc1	·	·	·	–
CCNc1nc(NCC)nc(SCC(C)=O)n1	·	·	·	–
O=C(NCc1cccnc1)/C(=C\c1ccc(-c2ccc(Br)cc2)o1)S(=O)(=O)c1ccccc1	1.6	0.9	·	–
CCn1c(CNC(=O)COc2ccc(C(C)C)cc2)nnc1SCC(=O)Nc1ccccc1F	–	–	–	–
CCOC(=O)c1sc(NC(=O)c2ccc(Cl)s2)cc1C	–	–	–	–
Nc1nc(-c2ccc3c(c2)OCCO3)cs1	–	–	–	–
Cc1ccc2c(c1)[nH]c1c(N3CCN(Cc4ccccc4)CC3)ncnc12	–	–	–	–
COc1ccc(C(=O)O/N=C(\C)c2ccccc2)cc1	–	–	–	75
COC(=O)c1cc(=O)n(Cc2ccc3c(c2)OCO3)c(=Nc2ccc(F)c(Cl)c2)s1	2.0	–	–	–
Cc1ccc(N/C(N)=N/c2nc(CSc3ccc(C)cc3)cc(=O)[nH]2)cc1	–	–	·	–
c1ccc(OCCSc2nnc3sc4ccccc4n23)cc1	–	–	–	–
CC(C)(C)NS(=O)(=O)c1ccc(Oc2ncc(C(F)(F)F)cc2Cl)cc1	–	–	–	–
Cc1c(-c2nnc(SCC(=O)O)n2-c2ccccc2Br)nnn1-c1ccccc1	–	–	·	–
SMILES	bCat KO growth	PTEN del growth	DAT uptake mod	WT yeast gro inh
CCOc1ccc(NC2OC(CO)C(O)C(O)C2O)c([N+](=O)[O-])c1 (centres undefined)	·	·	·	–
CCn1cc(C(=O)NC(=S)Nc2sc3c(c2C(=O)OC)CCCCCC3)cn1	–	2.1	·	–
Cc1ccc(NC(=S)Nc2cccc3cnccc23)cc1C	·	·	·	59.2
CCOc1cc(C)c(S(=O)(=O)Nc2ccc3cn[nH]c3c2)cc1C	–	–	–	–
COc1ccccc1NC(=O)c1cccc(NC(=O)c2ccco2)c1	–	–	–	74
CC1CCN(C(=O)N2c3ccccc3Sc3ccccc32)CC1	–	–	–	–
S=C(NCC1CCCCC1)Nc1ccc(Oc2ccccc2)cc1	–	–	·	77.2
S=c1[nH]nc(-c2ccc3ccccc3n2)n1-c1cc(Cl)cc(Cl)c1	–	–	·	60
CC1=C(C(=O)OCc2ccccc2)C(c2ccccc2-c2ccccc2)NC(=O)N1CCCCCC(=O)O (centres undefined)	–	–	2.8	–
CCOC(=O)c1[nH]c2ccc(OC)cc2c1NC(=S)N1CCN(c2ccccc2OC)CC1	–	–	·	–
CC(NC(=O)Cn1ccsc1=N)C12CC3CC(CC(C3)C1)C2 (centres undefined)	–	–	-6.3	–
O=C(COC(=O)c1ccccc1C(=O)c1ccc(Cl)cc1)NC(c1ccccc1)c1ccccc1	–	–	·	–
CCC(=O)/C=C1/Sc2ccc(OC)cc2N1CCO	·	·	·	–
COc1ccc(CC2(CO)CCN(CC3=CC[C@H]4C[C@@H]3C4(C)C)CC2)cc1	·	·	·	–
C/C(=N\Nc1c([N+](=O)[O-])c(C)nn1C)c1ccc(F)cc1F	·	·	·	–
Cc1ccc2c(C)nc(Nc3nc(CSc4nnnn4-c4ccccc4)cc(=O)[nH]3)nc2c1	2.7	3.3	–	–
O=C(CNc1ccccc1OC(F)F)N1CCc2ccccc21	·	·	·	–
CCn1c(CNc2cccc(C(F)(F)F)c2)n[nH]c1=S	·	·	·	–
S=c1nc[nH]c2c1sc1nc(-c3ccccc3)c3c(c12)CCCC3	–	–	·	97
O=C(CN1CCCC1)N1c2ccccc2Sc2ccc(C(F)(F)F)cc21	–	–	–	–
O=C(Nc1ccn(Cc2c(F)c(F)cc(F)c2F)n1)c1ccc(COc2ccccc2Cl)cc1	–	–	–	–
CC(C)Cn1c(/C=N/Nc2nc3ccccc3[nH]2)nc2ccccc21	–	–	·	60
O=C(CSc1nc2ccccc2[nH]1)Nc1ccc(F)cc1	–	–	–	–
COc1ccc2c(C=Nc3c(C)n(C)n(-c4ccccc4)c3=O)c(O)n(Cc3ccco3)c(=O)c2c1	–	–	4.2	–
Cn1nc(Oc2ncc(C(F)(F)F)cc2Cl)cc1C(F)(F)F	·	·	·	–
SMILES	bCat KO growth	PTEN del growth	DAT uptake mod	WT yeast gro inh
Cc1cc(C)n(CCc2nc(-c3ccc(F)cc3)cs2)n1	–	–	·	–
O=C(Oc1c(Cl)cc(Cl)c2cccnc12)c1cccs1	–	–	–	60
Cn1c(-c2sc3cc(C(F)(F)F)cnc3c2-c2cccs2)n[nH]c1=S	·	·	·	65
CCCCCCn1c(N2CCN(c3ccccc3)CC2)nc2c1c(=O)n(C)c(=O)n2C	–	–	–	66
CC1CC(C)CN(C(=O)CCNS(=O)(=O)c2cccs2)C1 (centres undefined)	–	–	·	–
O=C(NCC1CC1)C1(C(F)(F)F)C/C(=C\Cc2ccccc2)CCCO1 (centres undefined)	·	·	–	·
COc1ccccc1C(=O)O/N=C(\N)c1ccccc1Cl	–	–	·	–
C=CCOC(=O)C1=C[C@H](c2ccc3c(c2)OCO3)C[C@H](OCCCCO)O1	·	·	–	·
O=C(NCc1ccc2c(c1)OCO2)c1ccc(COc2cc(Cl)ccc2Cl)o1	–	–	–	–
O=C(NCCc1ccc(Cl)cc1)C1CCN(S(=O)(=O)c2cccc3nonc23)CC1	–	–	-2.16	–
CC(=O)N[C@@H](C)C(=O)N1CCN(S(=O)(=O)c2ccc(Cl)cc2)CC1	·	·	·	–
CCn1cc([N+](=O)[O-])c(C(=O)Nc2nc3ccc(OC)cc3s2)n1	·	·	·	–
CCOC(=O)C(NC(C)=O)(Nc1ccc(S(N)(=O)=O)cc1)C(F)(F)F (centres undefined)	–	–	·	–
CCCCCc1cc(=O)oc2c(C(CCN3CCCC(C)C3)c3cc(OC)c(OC)c(OC)c3)c(OC)cc(OC)c12 (centres undefined)	·	·	-2.9	·
COc1ccc2nc(NC(=O)C3CCCN(S(=O)(=O)c4cccs4)C3)sc2c1 (centres undefined)	–	–	–	–
N#Cc1ccccc1Sc1ccccc1C(=O)OCc1nnc(-c2ccccc2)o1	–	–	2.5	–
O=C1CCCC2=C1C(c1cccs1)n1nc(SCc3ccccc3F)nc1N2 (centres undefined)	–	–	2.76	–

Screening results as filed in PubChem BioAssay.
